Results filed as inconclusive are left out. A call without a number means that no potency is given here. Activity calls are given as the source filed them. The call rests on the fitted dose curve.

The experiment addresses Tyrosine-protein kinase ABL1 (Homo sapiens) (UniProt P00519). The experiment in a line: ABL1 kinase (ABL1-N-HiBiT) SDR gain of signal screen - plus ATP. Particulars: purified ABL1-N-HiBiT enzyme, HiBiT luminescence with 50 uM ATP, 30 min; series mostly up to 57.5 µM. An outline of the steps: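 Structural-dynamics readout: compound binding alters HiBiT complementation signal of 10 nM ABL1-N-HiBiT in buffer containing 50 uM ATP. After 30 min RT compound exposure, HiBiT detection reagent added 10 min before luminescence imaging; imatinib as positive control.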
Background: HiBiT is a short tag that completes a luciferase, so light tracks the accessible tagged protein.

Sequence of Tyrosine-protein kinase ABL1 (Homo sapiens) (P00519 whole entry, looked up): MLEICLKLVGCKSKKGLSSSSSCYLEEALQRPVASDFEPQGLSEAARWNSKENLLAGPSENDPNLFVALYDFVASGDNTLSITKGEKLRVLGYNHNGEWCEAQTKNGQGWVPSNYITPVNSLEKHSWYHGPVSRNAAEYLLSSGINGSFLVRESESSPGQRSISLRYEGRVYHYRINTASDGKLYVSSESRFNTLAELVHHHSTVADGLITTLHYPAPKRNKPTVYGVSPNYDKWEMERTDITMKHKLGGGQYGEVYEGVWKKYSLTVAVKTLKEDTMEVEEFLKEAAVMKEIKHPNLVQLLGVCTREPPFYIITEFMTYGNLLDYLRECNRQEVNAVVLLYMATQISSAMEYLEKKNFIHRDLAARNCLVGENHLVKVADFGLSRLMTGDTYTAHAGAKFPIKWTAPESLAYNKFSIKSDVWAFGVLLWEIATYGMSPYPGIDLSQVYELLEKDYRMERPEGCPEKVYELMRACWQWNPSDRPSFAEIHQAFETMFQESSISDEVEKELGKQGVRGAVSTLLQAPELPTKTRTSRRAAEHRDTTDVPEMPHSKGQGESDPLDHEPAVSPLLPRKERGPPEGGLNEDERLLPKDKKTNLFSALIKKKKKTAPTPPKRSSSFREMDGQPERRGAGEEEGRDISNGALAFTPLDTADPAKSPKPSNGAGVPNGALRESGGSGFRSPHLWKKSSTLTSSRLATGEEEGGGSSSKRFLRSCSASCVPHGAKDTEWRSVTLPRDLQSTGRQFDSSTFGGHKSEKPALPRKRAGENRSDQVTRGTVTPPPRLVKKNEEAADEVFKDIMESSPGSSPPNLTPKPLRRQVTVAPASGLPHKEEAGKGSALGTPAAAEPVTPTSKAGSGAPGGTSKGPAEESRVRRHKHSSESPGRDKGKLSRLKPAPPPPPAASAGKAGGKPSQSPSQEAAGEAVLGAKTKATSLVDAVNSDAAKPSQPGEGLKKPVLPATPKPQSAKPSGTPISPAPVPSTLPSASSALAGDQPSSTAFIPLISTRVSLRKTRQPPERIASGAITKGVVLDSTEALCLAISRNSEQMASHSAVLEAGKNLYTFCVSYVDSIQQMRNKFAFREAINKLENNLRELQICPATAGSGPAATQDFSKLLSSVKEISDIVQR

In the case of `Cc1cc(O)c2c(c1)C(=O)c1cc(O)cc(O)c1C2=O`, the Potency result is “inactive”.
Then `COc1ccc2c(Oc3ccc(NC(=O)c4c(C)n(CC(C)(C)O)n(-c5ccccc5)c4=O)nc3)ccnc2c1`, with “inactive”; and `CC1(C)OCCn2c1nc1c(N3CCOCC3)nc(-c3cnc(N)nc3)nc12`, with “inactive”; and `CCN1CCN(Cc2ccc(NC(=O)c3ccc(C)c(NC(=O)c4cncc(-c5cccs5)c4)c3)cc2C(F)(F)F)CC1`, with “inactive”.
With `NC1(C(=O)N[C@@H](CCO)c2ccc(Cl)cc2)CCN(c2ncnc3[nH]ccc23)CC1`, the Potency entry is “inactive”.
For `Cn1ncc(NC(=O)c2nc(-c3c(F)cccc3F)sc2N)c1N1CC[C@@H](N)[C@H](F)CC1`, the Potency result is “inactive”.
As to `CN1CCN(c2ccc(Nc3ncc4cc(C#N)c(=O)n(C5CCCC5)c4n3)cc2)CC1`, the Potency entry was “inactive”.
On to `Cc1sc2c(c1C)C(c1ccc(Cl)cc1)=N[C@@H](CC(=O)Nc1ccc(OCCOCCOCCOCCNc3cccc4c3C(=O)N(C3CCC(=O)NC3=O)C4=O)cc1)c1nnc(C)n1-2` (stereo partly drawn), for which the Potency result was “inactive”.
Take `CC(C)CCN1c2nc(Nc3cc(F)c(O)c(F)c3)ncc2N(C)C(=O)C1C` (stereo not drawn): the Potency result is “inactive”.
In the case of `Cc1cccc(/C=N/Nc2cc(N3CCOCC3)nc(OCCc3ccccn3)n2)c1`, the Potency result is “inactive”.
Then `Nc1nc(Nc2ccc(S(N)(=O)=O)cc2)n(C(=S)Nc2c(F)cccc2F)n1`, with 1260 nM (active).
Turning to `Cc1nc2ccc(-n3ncc(C(=O)c4cc5ccccc5[nH]4)c3N)cc2[nH]1`, the Potency entry is “inactive”.
`CCN1/C(=C\C(C)=O)Sc2ccc(OC)cc21`: the Potency result was “inactive”.
Turning to `Cc1cc(Nc2ncc3c(n2)N(C)C(=O)N(c2cc(NC(=O)c4cccc(C(F)(F)F)c4)ccc2C)C3)n(C)n1`, the Potency result is “inactive”.
As for `NC1CCC(Nc2nc(Nc3ccc(C(=O)N4CCCCC4)cc3)c3ncn(-c4cccc(F)c4)c3n2)CC1` (stereo not drawn), the Potency was 2110 nM (active).
Regarding `COc1ccc(-n2c(SCC#N)nc3sc4c(c3c2=O)CCCC4)cc1`, the Potency entry is “inactive”.
For the compound `Cc1ccc(NC(=O)c2ccc(CN3CCN(C)CC3)cc2)cc1Nc1nc(-c2cccnc2)cs1`, the Potency entry is “inactive”.
As to `CC(C)(C)n1nc(-c2cccc3ccccc23)c2c(N)ncnc21`, the Potency entry is “inactive”.
For the compound `Oc1ccc(-c2ccc(-c3cc(Nc4cccc(CNC5CC5)c4)n[nH]3)cc2)c(O)c1`, the Potency entry was “inactive”.
In the case of `O=C(O)C1(Cc2cccc(Nc3nccs3)n2)CCC(Oc2cccc(Cl)c2F)CC1` (stereo not drawn), the Potency was 1150 nM (active).
For the compound `O=c1c(O)c(-c2ccc(O)c(O)c2)oc2cc(O)cc(O)c12`, the Potency result is “inactive”.
Regarding `c1cc(-c2cc(C3CCNCC3)[nH]n2)ccn1`, the Potency result is “inactive”.
Consider `Cc1[nH]c(/C=C2\C(=O)Nc3ccc(S(=O)(=O)Cc4c(Cl)cccc4Cl)cc32)c(C)c1C(=O)N1CCC[C@@H]1CN1CCCC1`, for which the Potency result was “inactive”.

Values taken from PubChem BioAssay AID1963316 (National Center for Advancing Translational Sciences (NCATS), 2024).
